# Results filed as inconclusive are left out. The source holds several records for some structures; these can differ, active in one and inactive in another. Active and inactive are the calls of the source. The calls were made as follows, unless noted: active = hit-call score of the fitted dose curve at least 0.9, where 1 is the maximum; inconclusive = response in the unintended direction; inactive = score below 0.9. Peptide text beside a SMILES is read from it.
# Key:
# [1] = target: Peroxisome proliferator-activated receptor gamma (Homo sapiens) (UniProt P37231); assay: NVS_NR_hPPARg: NovaScreen (NVS) Nuclear Receptor Binding Assay for human Peroxisome Proliferator-activated Receptor gamma (PPARg) (AID 2283370)
# Procedure, shortened: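 Chemicals were tested first in duplicate at 25 uM, then in concentration series if active. Binding to cell-free PPARg protein was measured by fluorescence polarization after 2 h, with loss of signal scored against DMSO.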
# [2] = target: mouse Estrogen Receptor alpha (Era), Esr1 (gene 13982) (UniProt P19785); assay: NVS_NR_mERa: NovaScreen (NVS) Nuclear Receptor Binding Assay for mouse Estrogen Receptor alpha (Era) (AID 2283378);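 also: hit means loss of bound radioligand signal relative to DMSO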
# Procedure, shortened: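 Extracted mouse Era incubated with tritiated or iodinated radioligand plus test chemical, 18 h. Bound fraction separated on filters, counted by scintillation. DMSO = negative control/baseline; duplicate single-point at 25 uM, then concentration-response follow-up.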
# [3] = target: Estrogen receptor beta (Homo sapiens) (UniProt Q92731); assay: OT_ER_ERbERb_1440: Odyssey Thera (OT) 24-hour HEK293T Protein-Complementation Assay for Estrogen Receptor-beta/-beta Homodimer (AID 2283380);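 also: scored as signal increase over DMSO baseline for both agonists and antagonists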
# Procedure, shortened: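 HEK293T cells stably expressing ER beta LBD (aa 310-547) homodimer fragment-complementation reporter, dosed 24 h. Cells formaldehyde-fixed, Draq5-stained; gain in nuclear (agonist) or nuclear plus cytoplasmic (antagonist) fluorescence versus DMSO read by laser scanning cytometry.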
# [4] = target: Estrogen receptor (Homo sapiens) (UniProt P03372); assay: OT_ERa_GFPERaERE_0480: Odyssey Thera (OT) 8-hour HeLa Transcription Induction Assay for Estrogen Receptor (AID 2283381; active = hit-call score of the fitted dose curve at least 0.9, where 1 is the maximum; inactive = score below 0.9)
# Procedure, shortened: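 HeLa cells expressing GFP reporter under estrogen response element, imaged 8 h after dosing. GFP induction quantified by high-content fluorescence microscopy image analysis; gain of signal fitted versus DMSO.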
# [5] = target: Estrogen receptor (Homo sapiens) (UniProt P03372); assay: OT_ERa_GFPERaERE_0120: Odyssey Thera (OT) 2-hour HeLa Transcription Induction Assay for Estrogen Receptor (AID 2283382)
# Procedure, shortened: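 HeLa cells were dosed for 2 h, then GFP reporter induction was quantified by fluorescence microscopy with high-content image analysis. Gain of signal fitted against DMSO baseline.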
# [6] = target: Bile acid receptor (Homo sapiens) (UniProt Q96RI1); assay: OT_FXR_FXRSRC1_1440: Odyssey Thera (OT) 24-hour HEK293T Protein-Complementation Assay for Farnesoid X receptor/SRC-1 Co-activator (AID 2283384)
# Procedure, shortened: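 HEK293T cells, 24 h after chemical dosing. FXR–SRC-1 coactivator interaction read as fluorescence from protein-fragment complementation of a split reporter. Gain of signal fitted against DMSO baseline.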
# [7] = target: Retinoic acid receptor RXR-alpha (Homo sapiens) (UniProt P19793); assay: OT_NURR1_NURR1RXRa_0480: Odyssey Thera (OT) 8-hour HEK293T Protein Complementation Assay for Nurr1/retinoid X receptor (RXR) (AID 2283385)
# Procedure, shortened: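 HEK293T cells expressing Nurr1 and RXRα fused to reporter fragments (protein-fragment complementation); fluorescence measured 8 h after dosing. Gain of signal fitted relative to DMSO.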
# [8] = test system: guinea pig Dopamine Transporter (DAT), gene 100714898; assay: NVS_TR_gDAT: NovaScreen (NVS) Transporter Assay for guinea pig Dopamine Transporter (DAT) (AID 2283369);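 also: active compounds lower bound radioligand signal relative to DMSO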
# Procedure, shortened: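 Scintillation counts of filter-retained radioligand report binding to guinea pig striatal membranes after 2 h. Activity scored as signal loss relative to DMSO, first at 25 uM in duplicate, then in concentration series to 50 uM.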
# [9] = target: human Norepinephrine Transporter (NET), SLC6A2 (gene 6530) (UniProt P23975); assay: NVS_TR_hNET: NovaScreen (NVS) Transporter Assay for human Norepinephrine Transporter (NET) (AID 2283377);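 as to AC50: displacement of radioligand from human NET seen as loss of scintillation signal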
# Procedure, shortened: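 Cell-free radioligand binding using CHO-derived membrane protein expressing human NET, read by filter scintillation counting 1 h after dosing; loss of signal vs DMSO. Initial duplicate screen at 25 uM, actives retested in concentration series.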
# [10] = target: Nuclear receptor subfamily 1 group I member 2 (Homo sapiens) (UniProt O75469); assay: NVS_NR_hPXR: NovaScreen (NVS) Nuclear Receptor Binding Assay for human Pregnane X Receptor (PXR) (AID 2283365);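 also: a drop in FRET signal versus DMSO baseline means the compound binds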
# Procedure, shortened: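 Human PXR protein, cell-free; compound added, incubated 2 h, TR-FRET read. Signal decrease vs DMSO = binding. Screened 25 uM duplicate, actives re-run as dilution series.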
# [11] = target: guinea pig Sigma Receptor, Non-selective Binding, SIGMAR1 (gene 100135589) (UniProt Q60492); assay: NVS_OR_gSIGMA_NonSelective: NovaScreen (NVS) Nuclear Receptor Binding Assay for guinea pig Sigma Receptor, Non-selective Binding (AID 2283367)
# Procedure, shortened: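 Radioligand displacement on guinea pig brain membranes, read by filter-based scintillation counting 1 h after dosing. Loss of signal versus DMSO; initial duplicate single-point screen at 25 uM, actives followed in concentration series.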
# [12] = target: human Dopamine Transporter (DAT), SLC6A3 (gene 6531) (UniProt Q01959); assay: NVS_TR_hDAT: NovaScreen (NVS) Transporter Assay for human Dopamine Transporter (DAT) (AID 2283374);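 also: activity means loss of bound radioligand signal relative to DMSO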
# Procedure, shortened: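 Cell-free radioligand displacement binding at human DAT, 1 h after dosing, with filtration and scintillation counting. Primary screen in duplicate at 25 uM, actives then in concentration series. Loss of bound signal versus DMSO scored.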
# [13] = target: Agonist Androgen Response Element (ARE), AR (gene 367) (UniProt P10275); assay: OT_AR_ARELUC_AG_1440: Odyssey Thera (OT) 24-hour CHO-K1 Luciferase Assay for Agonist Androgen Response Element (ARE) (AID 2283379)
# Procedure, shortened: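 CHO-K1 cells carrying an ARE-driven luciferase reporter were exposed to compounds for 24 h. Luminescence was then read after adding a D-luciferin/ATP mix, and activity was scored as a gain in signal over DMSO vehicle.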
# Sequence of Nuclear receptor subfamily 1 group I member 2 (Homo sapiens) (O75469 whole entry, looked up): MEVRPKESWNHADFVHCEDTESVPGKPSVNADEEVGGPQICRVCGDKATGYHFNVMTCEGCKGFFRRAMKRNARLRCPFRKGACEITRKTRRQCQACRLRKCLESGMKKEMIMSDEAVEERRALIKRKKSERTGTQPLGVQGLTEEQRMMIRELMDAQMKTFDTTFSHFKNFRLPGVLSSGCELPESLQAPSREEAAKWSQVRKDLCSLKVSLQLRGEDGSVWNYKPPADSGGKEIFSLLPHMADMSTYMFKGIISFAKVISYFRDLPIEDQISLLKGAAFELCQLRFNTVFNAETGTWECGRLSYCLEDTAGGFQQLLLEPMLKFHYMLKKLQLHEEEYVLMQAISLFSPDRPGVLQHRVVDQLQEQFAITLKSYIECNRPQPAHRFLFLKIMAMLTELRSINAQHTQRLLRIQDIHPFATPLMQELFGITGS
# Sequence of Retinoic acid receptor RXR-alpha (Homo sapiens) (P19793 whole entry, looked up, the tested form may be a part): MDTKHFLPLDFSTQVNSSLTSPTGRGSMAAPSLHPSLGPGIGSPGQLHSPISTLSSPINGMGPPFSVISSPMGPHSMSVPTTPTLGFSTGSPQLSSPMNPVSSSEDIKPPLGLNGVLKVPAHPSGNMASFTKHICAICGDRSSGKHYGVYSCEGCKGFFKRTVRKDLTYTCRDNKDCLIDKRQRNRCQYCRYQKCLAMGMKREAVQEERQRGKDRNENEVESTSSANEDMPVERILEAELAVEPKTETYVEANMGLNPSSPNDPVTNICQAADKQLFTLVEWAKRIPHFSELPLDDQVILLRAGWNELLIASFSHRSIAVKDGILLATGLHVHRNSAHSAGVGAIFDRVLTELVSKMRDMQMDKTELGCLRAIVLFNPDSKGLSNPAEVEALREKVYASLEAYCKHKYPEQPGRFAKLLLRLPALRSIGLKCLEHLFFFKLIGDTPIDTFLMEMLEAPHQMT
# Sequence of Peroxisome proliferator-activated receptor gamma (Homo sapiens) (P37231 whole entry, looked up): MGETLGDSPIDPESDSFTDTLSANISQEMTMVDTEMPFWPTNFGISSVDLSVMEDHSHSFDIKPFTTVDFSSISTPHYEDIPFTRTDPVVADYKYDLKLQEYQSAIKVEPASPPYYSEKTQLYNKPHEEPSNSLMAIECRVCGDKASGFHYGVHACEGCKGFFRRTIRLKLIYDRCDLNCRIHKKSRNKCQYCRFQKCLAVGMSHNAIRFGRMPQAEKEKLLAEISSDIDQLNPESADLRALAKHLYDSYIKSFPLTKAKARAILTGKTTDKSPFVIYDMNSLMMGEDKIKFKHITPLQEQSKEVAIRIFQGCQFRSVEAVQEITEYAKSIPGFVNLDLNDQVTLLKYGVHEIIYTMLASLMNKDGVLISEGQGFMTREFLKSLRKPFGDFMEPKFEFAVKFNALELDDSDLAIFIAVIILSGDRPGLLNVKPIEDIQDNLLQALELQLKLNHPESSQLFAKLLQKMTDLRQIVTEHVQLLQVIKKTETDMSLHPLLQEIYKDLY
# Sequence of mouse Estrogen Receptor alpha (Era), Esr1 (gene 13982) (P19785 whole entry, looked up): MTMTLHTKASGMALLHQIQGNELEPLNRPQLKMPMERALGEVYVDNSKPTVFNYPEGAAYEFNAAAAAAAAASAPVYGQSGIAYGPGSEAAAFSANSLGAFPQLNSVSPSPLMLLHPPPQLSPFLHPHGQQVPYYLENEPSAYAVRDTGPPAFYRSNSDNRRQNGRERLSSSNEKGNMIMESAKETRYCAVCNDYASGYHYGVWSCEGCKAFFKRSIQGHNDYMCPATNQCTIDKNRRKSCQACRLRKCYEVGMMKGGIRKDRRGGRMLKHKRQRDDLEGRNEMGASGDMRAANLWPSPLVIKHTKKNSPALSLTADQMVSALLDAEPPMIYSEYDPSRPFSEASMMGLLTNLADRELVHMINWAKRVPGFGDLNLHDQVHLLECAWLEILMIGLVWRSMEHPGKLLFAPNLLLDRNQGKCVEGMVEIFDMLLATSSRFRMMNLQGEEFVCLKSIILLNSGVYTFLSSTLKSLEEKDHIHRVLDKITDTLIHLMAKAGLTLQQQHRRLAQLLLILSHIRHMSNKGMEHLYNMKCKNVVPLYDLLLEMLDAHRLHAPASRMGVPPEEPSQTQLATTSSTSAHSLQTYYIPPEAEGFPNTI
# Sequence of Estrogen receptor beta (Homo sapiens) (Q92731 whole entry, looked up, the tested form may be a part): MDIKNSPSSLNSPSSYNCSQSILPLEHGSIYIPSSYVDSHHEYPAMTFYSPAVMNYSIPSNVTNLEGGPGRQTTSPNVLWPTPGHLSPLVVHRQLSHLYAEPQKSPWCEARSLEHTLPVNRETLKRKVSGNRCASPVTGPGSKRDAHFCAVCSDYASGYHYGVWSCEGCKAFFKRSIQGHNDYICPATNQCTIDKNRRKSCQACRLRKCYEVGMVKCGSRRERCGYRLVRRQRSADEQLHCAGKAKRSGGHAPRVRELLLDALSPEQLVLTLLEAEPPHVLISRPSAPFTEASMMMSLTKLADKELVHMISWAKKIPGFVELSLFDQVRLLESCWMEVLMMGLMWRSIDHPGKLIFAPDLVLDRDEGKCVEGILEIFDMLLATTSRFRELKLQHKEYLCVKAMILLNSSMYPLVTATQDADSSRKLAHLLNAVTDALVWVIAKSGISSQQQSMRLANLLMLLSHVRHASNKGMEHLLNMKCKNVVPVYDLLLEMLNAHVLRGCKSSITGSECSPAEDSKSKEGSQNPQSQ
# Sequence of human Norepinephrine Transporter (NET), SLC6A2 (gene 6530) (P23975 whole entry, looked up): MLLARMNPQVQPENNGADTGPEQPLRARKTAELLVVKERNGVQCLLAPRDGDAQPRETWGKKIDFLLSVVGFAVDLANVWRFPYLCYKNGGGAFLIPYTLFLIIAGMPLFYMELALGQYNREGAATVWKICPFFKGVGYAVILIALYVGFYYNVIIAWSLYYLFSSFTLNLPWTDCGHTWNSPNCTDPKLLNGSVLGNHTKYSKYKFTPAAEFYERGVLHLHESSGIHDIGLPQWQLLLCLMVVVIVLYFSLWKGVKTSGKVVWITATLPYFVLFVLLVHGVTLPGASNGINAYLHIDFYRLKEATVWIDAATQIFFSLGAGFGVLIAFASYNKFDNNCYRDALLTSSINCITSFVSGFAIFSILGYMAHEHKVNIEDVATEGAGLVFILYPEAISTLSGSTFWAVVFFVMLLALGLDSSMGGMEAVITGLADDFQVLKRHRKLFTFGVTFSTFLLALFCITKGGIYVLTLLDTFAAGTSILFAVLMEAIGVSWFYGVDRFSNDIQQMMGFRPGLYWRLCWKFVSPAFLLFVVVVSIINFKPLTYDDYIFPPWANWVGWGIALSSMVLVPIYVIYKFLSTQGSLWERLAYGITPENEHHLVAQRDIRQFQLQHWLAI
# Sequence of human Dopamine Transporter (DAT), SLC6A3 (gene 6531) (Q01959 whole entry, looked up): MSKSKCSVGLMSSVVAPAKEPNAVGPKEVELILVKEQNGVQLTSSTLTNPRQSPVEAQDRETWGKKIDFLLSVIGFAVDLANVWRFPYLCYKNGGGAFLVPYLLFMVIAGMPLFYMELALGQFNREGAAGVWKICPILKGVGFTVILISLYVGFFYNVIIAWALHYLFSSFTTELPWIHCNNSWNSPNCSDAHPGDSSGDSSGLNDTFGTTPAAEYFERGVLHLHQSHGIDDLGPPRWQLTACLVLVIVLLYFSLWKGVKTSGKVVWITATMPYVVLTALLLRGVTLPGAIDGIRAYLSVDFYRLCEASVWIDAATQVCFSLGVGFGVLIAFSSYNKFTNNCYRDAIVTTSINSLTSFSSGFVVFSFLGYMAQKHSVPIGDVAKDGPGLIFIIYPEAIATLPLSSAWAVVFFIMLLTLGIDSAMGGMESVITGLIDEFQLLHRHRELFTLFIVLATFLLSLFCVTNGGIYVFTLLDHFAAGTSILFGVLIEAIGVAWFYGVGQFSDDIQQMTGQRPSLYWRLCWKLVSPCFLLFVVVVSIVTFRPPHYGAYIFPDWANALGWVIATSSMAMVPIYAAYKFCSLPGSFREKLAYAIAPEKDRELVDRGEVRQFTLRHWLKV
# Sequence of Estrogen receptor (Homo sapiens) (P03372 whole entry, looked up): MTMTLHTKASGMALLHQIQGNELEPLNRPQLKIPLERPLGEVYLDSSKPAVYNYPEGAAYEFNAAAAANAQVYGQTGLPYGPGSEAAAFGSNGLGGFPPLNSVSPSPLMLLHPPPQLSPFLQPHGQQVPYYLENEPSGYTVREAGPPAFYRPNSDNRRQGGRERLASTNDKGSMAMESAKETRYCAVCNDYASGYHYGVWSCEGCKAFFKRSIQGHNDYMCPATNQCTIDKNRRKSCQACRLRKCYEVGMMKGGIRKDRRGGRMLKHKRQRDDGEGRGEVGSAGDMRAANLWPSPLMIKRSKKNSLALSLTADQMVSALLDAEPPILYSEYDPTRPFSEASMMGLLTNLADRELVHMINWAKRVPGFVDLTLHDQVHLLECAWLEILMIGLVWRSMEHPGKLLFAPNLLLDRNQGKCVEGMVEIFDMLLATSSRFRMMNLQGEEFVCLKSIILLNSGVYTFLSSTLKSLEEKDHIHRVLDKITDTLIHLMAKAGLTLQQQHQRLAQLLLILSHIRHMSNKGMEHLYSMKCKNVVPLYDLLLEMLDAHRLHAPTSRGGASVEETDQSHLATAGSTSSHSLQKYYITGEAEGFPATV
# Sequence of Bile acid receptor (Homo sapiens) (Q96RI1 whole entry, looked up, the tested form may be a part): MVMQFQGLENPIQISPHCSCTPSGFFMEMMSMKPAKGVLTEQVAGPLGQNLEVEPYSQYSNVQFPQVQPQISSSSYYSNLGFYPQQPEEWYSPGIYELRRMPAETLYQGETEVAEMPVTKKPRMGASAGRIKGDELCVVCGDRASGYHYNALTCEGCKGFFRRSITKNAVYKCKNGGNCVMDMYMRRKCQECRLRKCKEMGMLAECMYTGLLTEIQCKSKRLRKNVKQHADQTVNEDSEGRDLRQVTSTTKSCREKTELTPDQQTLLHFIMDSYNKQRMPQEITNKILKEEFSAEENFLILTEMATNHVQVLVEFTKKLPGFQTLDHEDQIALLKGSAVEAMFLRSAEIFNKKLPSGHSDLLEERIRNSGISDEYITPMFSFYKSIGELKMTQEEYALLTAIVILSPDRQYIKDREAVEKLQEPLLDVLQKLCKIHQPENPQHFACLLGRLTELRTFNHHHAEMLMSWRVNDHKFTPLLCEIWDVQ
compound,measurement,setting,value
O=C(OCc1ccccc1)c1ccc(O)cc1,AC50,[1],10.4 µM (active)
same,outcome,[1],inactive
same,AC50,[2],1.08 µM (active)
same,AC50,[3],5.67 µM (active)
same,outcome,[4],inactive
same,outcome,[5],inactive
same,AC50,[6],50 µM (active)
same,outcome,[7],inactive
CCCCCCCCCCCCCc1ccccc1,outcome,[8],inactive
CC(C=O)c1ccccc1 (centres undefined),outcome,[9],inactive
CCCCNS(=O)(=O)c1ccccc1,outcome,[10],inactive
same,outcome,[3],inactive
same,outcome,[4],inactive
same,outcome,[5],inactive
same,outcome,[6],inactive
CCN(CC)c1cccc(C)c1,AC50,[11],38.5 µM (active)
same,AC50,[8],4.96 µM (active)
CO[Si](C)(C)OC,outcome,[2],inactive
same,outcome,[3],inactive
same,outcome,[4],inactive
same,outcome,[5],inactive
same,outcome,[7],inactive
Oc1ccccc1Cc1ccccc1O,outcome,[1],inactive
same,AC50,[3],11.8 µM (active)
same,outcome,[4],inactive
same,outcome,[5],inactive
CCCCCCCCCCCC(=O)N(C)CC(=O)O,outcome,[1],inactive
same,outcome,[3],inactive
same,outcome,[4],inactive
same,outcome,[5],inactive
same,outcome,[7],inactive
c1ccc2c(c1)[nH]c1ccccc12,AC50,[9],0.94 µM (active)
O=C(O)CC(C(=O)O)S(=O)(=O)O (centres undefined),outcome,[10],inactive
same,outcome,[4],inactive
same,outcome,[5],inactive
same,outcome,[7],inactive
CC(C)(C)N,outcome,[1],inactive
same,outcome,[4],inactive
same,outcome,[5],inactive
CC12CCC(CC1)C(C)(C)O2,AC50,[1],19.1 µM (active)
same,outcome,[4],inactive
same,outcome,[5],inactive
same,outcome,[6],inactive
CC(C)C(=O)OCCOc1ccccc1,AC50,[12],19.6 µM (active)
O=C(O)/C=C/c1ccccc1,outcome,[1],inactive
same,AC50,[4],23.4 µM (active)
same,outcome,[5],inactive
COC(=O)[C@H](Cc1ccccc1)NC(=O)[C@@H](N)CC(=O)O (H-Asp-Phe-OMe),outcome,[1],inactive
same,outcome,[4],inactive
same,outcome,[5],inactive
same,outcome,[7],inactive
CCCCCCOC(=O)CCCCC(=O)OCCCCCC,outcome,[1],inactive
same,outcome,[12],inactive
same,outcome,[3],inactive
same,outcome,[4],inactive
same,outcome,[5],inactive
same,outcome,[6],inactive
Nc1ncnc2nc[nH]c12,outcome,[12],inactive
C[Si](C)(C)N[Si](C)(C)C,outcome,[2],inactive
same,outcome,[3],inactive
same,outcome,[4],inactive
same,outcome,[5],inactive
CC1=CC=C(C(C)C)CC1,outcome,[10],inactive
same,AC50,[4],23.6 µM (active)
same,AC50,[5],23.8 µM (active)
same,outcome,[7],inactive
COc1ccc(C(=O)c2ccccc2)c(O)c1,AC50,[12],16.4 µM (active)
same,outcome,[13],inactive
same,AC50,[3],57.8 µM (active)
same,outcome,[4],inactive
same,outcome,[5],inactive
same,outcome,[6],inactive
same,outcome,[7],inactive
c1ccc(-c2nc3ccccc3[nH]2)cc1,AC50,[12],14.9 µM (active)
same,AC50,[9],12 µM (active)
CC(C)(C)C1CCC(=O)CC1,outcome,[10],inactive
same,outcome,[3],inactive
same,outcome,[4],inactive
same,outcome,[5],inactive
same,outcome,[6],inactive
same,outcome,[7],inactive
O=C(Oc1ccccc1)c1ccccc1C(=O)Oc1ccccc1,AC50,[8],3.31 µM (active)
same,AC50,[12],0.758 µM (active)
CCCCc1ccc(Cl)cc1,outcome,[10],inactive
same,outcome,[3],inactive
same,outcome,[4],inactive
same,outcome,[5],inactive
same,outcome,[6],inactive
same,outcome,[7],inactive

# — PubChem BioAssay (EPA / NIEHS)
